Screening results (PubChem BioAssay)
LMP1 NFkB inh: inhibitors of Epstein-Barr LMP1-induced NF-kappaB reporter; LMP1-induced NF-kappaB luciferase reporter cells, luminescence; inhibition, % at 12.5 µM; actives 0.69% (n = 350,000); AID 504558; in the data active means inhibition above about 41%; inconclusive means no clear call, values can overlap the other calls;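 further: 0% = neutral control wells and 100% = reference inhibitor control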
TWEAK-Fn14 inh: blocks TWEAK-Fn14 interaction in a reporter cell assay; inhibition, % at 10 µM; TWEAK-stimulated Fn14 reporter cells, luciferase luminescence, 8 h; actives 2% (n = 360,000); in the data active means inhibition above about 50%
TROY signal inh: TROY signaling inhibition; Q293 LMP1-TROYcd NF-kB luciferase reporter, 4 h; inhibition, % at 10 µM; actives 0.98% (n = 360,000); AID 1347056;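 active means compounds whose plate-normalised and pattern-corrected inhibition of the luciferase reporter signal at the single screening dose is 50% or more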
EWS-Fli inh: inhibitors of EWS/Fli oncoprotein transcriptional activity; A673 NR0B1-luciferase reporter, viability-normalised; inhibition, % at 12.6 µM; actives 0.67% (n = 350,000);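 active means mean inhibition of at least 50% after viability correction, with every replicate also passing that limit; inconclusive means mean reaches 50% but only one of two replicates passes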;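 further: firefly luciferase signal divided by Alamar Blue viability fluorescence both relative to DMSO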
LGR2 inh: blocks bursicon-induced cAMP signaling via Drosophila LGR2; actives 0.35% (n = 380,000); inhibition, % at 9.99 µM; HEK293 LGR2, CRE-luciferase, bursicon-stimulated, 4 h; AID 720647;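 active means drop in luminescence signal, shown as inhibition above about 50% in the replicate tests, limit read from the data, passing the limit was not always enough; inconclusive means probably only some replicates passing the limit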;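 further: agonist challenge used bursicon conditioned medium at about half maximal strength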
An asterisk follows results filed as active; ? = inconclusive; / = not tested or not shown. Compounds with a hit are over-represented: about 2.6% of the library has one in this group of screens.

SMILES | LMP1 NFkB inh | TWEAK-Fn14 inh | TROY signal inh | EWS-Fli inh | LGR2 inh
CN(C)C(=O)C[C@H]1C[C@H]2c3cc(NC(=O)NC4CCCC4)ccc3O[C@H]2[C@H](CO)O1 | / | / | / | 4 | 10
Nc1nc(-c2ccc(NC(=O)c3ccco3)cc2)cs1 | 76* | -10 | -22 | 6 | -1
COCCN1CCN(C(=O)c2cc(COc3ccc(F)c(F)c3)on2)CC1 | -2 | 77* | -23 | -6 | 0
COc1ccc(NC(=O)c2nc(S(=O)(=O)Cc3cccc(C)c3)ncc2Cl)c(OC)c1 | 11 | 44 | 54* | / | -23
Cc1ccc(S(=O)(=O)N[C@H]2CC[C@H](CCNC(=O)C3CC3)O[C@@H]2CO)cc1 | / | / | / | -8 | -4
Cc1ccc(S(=O)(=O)NCC(=O)OCc2cc(=O)oc3c(C)c(C)ccc23)cc1C | -5 | 6 | 0 | -7 | 2
N/C(=N\OC(=O)c1cc(Cl)ccc1Cl)c1ccccn1 | 25 | 75* | 34 | 44 | 34
CC(C)NC(=O)N(C)C[C@H]1OCCCC[C@H](C)Oc2ccc(NC(=O)C3CCCCC3)cc2C(=O)N([C@@H](C)CO)C[C@@H]1C | / | / | / | / | 11
COc1ccc(CNc2ccc3c(c2)nc(C)n3C)cc1 | -14 | 39 | 60* | / | -18
CCC(C)c1ccc2oc(-c3ccc(NC(=O)Cn4cnc5c(=O)n(C)c(=O)n(C)c54)cc3)nc2c1 (stereo not drawn) | 20 | 34 | 64* | / | /
CC(CNC(=O)c1cc(COc2ccc3ncccc3c2)on1)c1ccccc1 (stereo not drawn) | 14 | 60* | 54* | 39 | 0
COc1ccc(-c2cc(NC(C)=O)c3ncc(-c4cccc(C(C)=O)c4)n3c2)cc1OC | / | 4 | 62* | 11 | 10
COc1ccc(C(=O)C(CN2CCOCC2)c2ccccc2)cc1F (stereo not drawn) | 74* | 29 | 18 | / | /
Cc1cccc(Nc2nc(N)c([N+](=O)[O-])c(N3CCN(C)CC3)n2)c1 | 11 | -19 | 1 | / | -5
COc1ccc(S(=O)(=O)N(C)C[C@H]2Oc3ccc(N(C)C)cc3C(=O)N([C@@H](C)CO)C[C@H]2C)cc1 | / | / | / | -4 | 4
OC[C@@H]1[C@H](c2ccc(C#CC3CCCC3)cc2)[C@H]2CN(CCC(F)(F)F)CCCCN12 | / | / | / | 60* | 0
O=C(CCCC(=O)N/N=C\c1ccccn1)N/N=C\c1ccccn1 | -7 | -5 | -19 | 6 | -3
Cc1ccccc1NN1C(=O)C=CC1=O | 2 | 18 | 14 | / | /
COc1ccccc1CN(C)C[C@H]1OCc2cn(nn2)CCCC(=O)N([C@@H](C)CO)C[C@H]1C | / | / | / | 3 | -13
C[C@@H]1CN([C@H](C)CO)C(=O)c2cc(NS(=O)(=O)c3ccccc3)ccc2O[C@@H]1CN(C)C(=O)Nc1ccc(C(F)(F)F)cc1 | / | / | / | -1 | 13
CCC(Sc1nc(C)cc(C)n1)C(=O)Nc1ccc(Cl)cn1 (stereo not drawn) | 3 | 59* | / | / | /
COCC(=O)N1CCCCN2[C@H](CO)[C@H](c3ccc(-c4cccc(C)c4)cc3)[C@@H]2C1 | / | / | / | -4 | 62*
O=C(c1cc(-c2ccc(Cl)cc2Cl)on1)N1CCOCC1 | 26 | 71* | 31 | 31 | ?
CC(=O)c1ccc(OCc2cc(C(=O)N(C)C(C)c3ccon3)no2)cc1 (stereo not drawn) | -2 | 84* | -6 | 3 | -9
Cc1cccc(/N=C/c2c(O)[nH]c3ccccc23)n1 | -67 | 1 | -50 | / | -70
SMILES | LMP1 NFkB inh | TWEAK-Fn14 inh | TROY signal inh | EWS-Fli inh | LGR2 inh
CCCCCCc1cc2cc(S(=O)(=O)c3ccc(C)cc3)c(=O)oc2cc1O | 3 | 1 | 51* | 12 | 3
Oc1ccc(N=Cc2ccc(-c3cccs3)s2)cc1 | 82* | 17 | 8 | / | 59*
O=C1CN(S(=O)(=O)Cc2ccccc2)C[C@H]2[C@H](c3ccc(C#Cc4ccc(F)cc4)cc3)[C@H](CO)N12 | / | / | / | 1 | /
CCS(=O)(=O)c1nnnn1-c1ccccc1S(C)(=O)=O | 51* | 27 | 1 | 18 | 23
O=C1CCCC2=C1C(c1ccc(Br)cc1)c1c([nH]c(=S)[nH]c1=O)N2 (stereo not drawn) | 1 | 7 | -9 | / | /
C[C@@H]1CN([C@@H](C)CO)C(=O)c2cc(NS(=O)(=O)c3ccccc3)ccc2O[C@@H](C)CCCCO[C@H]1CN(C)C(=O)Cc1ccccc1 | / | / | / | -2 | 9
N/C(=N\OC(=O)c1ccco1)c1ccc(Cl)cc1 | -41 | -12 | -75 | -87 | -59
